The full list was thinned out, with hits kept by preference.
Casp1 inh = qHTS Assay for Allosteric/Competitive Inhibitors of Caspase-1 | P29466 | Caspase-1 enzyme, Ac-WEHD-AFC fluorogenic rate | Potency, µM (series often up to 57.5 µM), for inactives: top-dose activity change, negative = inhibition, usual class: inhibitors | hit rate 0.03% among 75,000 | AID 900, 2007;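 further: plate controls were vehicle for no effect and no substrate for full effect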
Caspase-7 inhib = qHTS Assay for Allosteric/Competitive Inhibitors of Caspase-7. P55210. recombinant caspase-7, Ac-DEVD-AFC fluorescence rate. Potency, µM (series often up to 57.5 µM), without a hit: at the top dose activity change, negative = inhibition, hits mostly inhibitors. hit rate 0.02% among 75,000; active means well fitted inhibition curve with a large enough effect in the main read-out, with a control signal flat, not every such curve was filed as active; inconclusive means small, poorly fitted or top-dose-only effect, or a change in a side signal; further: % of control where 0% means no effect
15-hLO inh = qHTS Assay for Inhibitors of 15-hLO (15-human lipoxygenase); purified 15hLO-1, xylenol orange hydroperoxide absorbance; Potency, µM (highest dose often 57.1 µM), inactives show at the top dose activity change, negative = inhibition, most hits filed as inhibitors; hit rate 1.4% among 74,000; AID 887, 2007; further: on the % scale 0 is the no-effect control and ±100 the full control effect; nearly all actives have a fitted effect of over 55% in size
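Readout: Fe(III)-xylenol orange absorbance, 573-to-405 nm ratio as reaction progress. Enzyme 40 nM purified human 15hLO-1, substrate 50 uM arachidonic acid, 6 min RT after 15 min compound preincubation; Hepes pH 7.5 buffer with Triton X-100.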
USP2a inhib = qHTS Assay for Inhibitors of Ubiquitin-specific Protease USP2a | Ubiquitin carboxyl-terminal hydrolase 2 (Homo sapiens), O75604 | USP2a enzymatic assay, qHTS inhibition | hit rate 0.1% among 60,000 | Potency, µM (highest dose often 38.3 µM), for inactives: at the highest dose activity change, negative = inhibition, most hits filed as inhibitors; further: nearly all actives have a fitted effect of over 60% in size
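Coupled readout: USP2-cleaved Ub-PLA2 (20nM final) turns over NBD C6-HPC (20uM final), Ex 460nm/Em 535nm after 2.5 h, time-zero read flagging artifacts. Enzyme (20nM final, pH 8.0 Tris) given 30 min RT with compound first; NEM defines full inhibition.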
Ub-GFP proteasome = Ubiquitin-GFP Assay | Ubiquitin-GFP reporter cells, proteasome inhibition, GFP fluorescence; response scale: untreated = 0%, 10 µM MG-132 = 100% | Potency, µM (titrated, usually from 45.9 µM), inactives show at the highest dose activation (GFP accumulation), usual class: activators | 67,000 tested, under 10 active | AID 526, 2006; active means well fitted activation curve with a large enough effect, not every such curve was filed as active; inconclusive means small, poorly fitted or top-dose-only effect, or another doubt; inactive means no such curve, though single readings can be large or run the other way
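U2OS Ub(G76V)-GFP reporter; O/N plating, 0.5% FBS; cpd 46 uM–2.9 nM, 4 h, 37 °C; GFP+ cell count, 488/515 nm; norm. to basal vs 10 uM MG-132; CRC fit.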
15-hLO-2 inh = qHTS Assay for Inhibitors of 15-hLO-2 (15-human lipoxygenase 2) | Potency, µM (series often up to 57.1 µM), for the others: at the highest dose activity change, negative = inhibition, hits mostly inhibitors | Polyunsaturated fatty acid lipoxygenase ALOX15B (Homo sapiens), O15296 | hit rate 0.56% among 110,000 | purified 15hLO-2, xylenol orange hydroperoxide absorbance; further: on the % scale 0 is the no-effect control and ±100 the full control effect; nearly all actives have a fitted effect of over 60% in size
Target sequence (O15296 whole entry, looked up): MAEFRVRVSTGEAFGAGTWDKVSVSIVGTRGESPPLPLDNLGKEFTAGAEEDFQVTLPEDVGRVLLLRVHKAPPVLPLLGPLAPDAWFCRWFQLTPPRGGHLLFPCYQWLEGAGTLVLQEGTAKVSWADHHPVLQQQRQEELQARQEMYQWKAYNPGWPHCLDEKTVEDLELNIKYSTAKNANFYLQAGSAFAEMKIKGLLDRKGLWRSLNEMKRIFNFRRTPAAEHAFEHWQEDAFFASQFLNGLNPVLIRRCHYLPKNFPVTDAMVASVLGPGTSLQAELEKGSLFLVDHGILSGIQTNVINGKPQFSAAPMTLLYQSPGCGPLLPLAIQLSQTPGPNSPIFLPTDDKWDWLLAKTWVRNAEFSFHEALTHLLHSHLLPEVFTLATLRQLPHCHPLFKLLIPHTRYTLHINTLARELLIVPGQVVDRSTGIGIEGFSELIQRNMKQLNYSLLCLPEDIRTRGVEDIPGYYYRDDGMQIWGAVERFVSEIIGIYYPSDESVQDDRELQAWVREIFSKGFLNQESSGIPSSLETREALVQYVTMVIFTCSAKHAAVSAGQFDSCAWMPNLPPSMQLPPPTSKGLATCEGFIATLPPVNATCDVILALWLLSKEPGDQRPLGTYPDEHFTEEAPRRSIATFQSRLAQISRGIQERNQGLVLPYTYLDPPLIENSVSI
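Purified human 15hLO-2 (50 nM) preincubated 15 min with compound, then 45 uM arachidonic acid for 90 min at RT in 25 mM Hepes pH 7.5, 0.01% Triton X-100. Hydroperoxide detected by Fe-xylenol orange; 573/405 nm absorbance ratio.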
An asterisk follows results filed as active; ? = inconclusive; . = no result shown; ! = a repeat was not active; [ ] = dose if it differs, or a comment. Unless noted, the call rests on the fitted dose curve; in most records, active means well fitted curve in the direction sought with a large enough effect; inconclusive means small, poorly fitted or top-dose-only effect, or another doubt; inactive means no such curve, though single readings can be large; an effect the other way counts as inactive or inconclusive. Potency means the concentration at half of the fitted maximal effect.

SMILES | Casp1 inh | Caspase-7 inhib | 15-hLO inh | USP2a inhib | Ub-GFP proteasome | 15-hLO-2 inh
CCCCN1C(=O)NC(=O)C2(Cc3c(nc4ccccn4c3=O)N3CCc4ccccc4C32)C1=O (stereo not drawn) | -5% | -3% | 20µM* | 0% | -2% | -15%
CCCCC/C=C\C/C=C\C/C=C\C/C=C\CCCC(=O)Nc1ccc(O)cc1C | . | . | . | . | . | 9%[0.0915 µM]
CC(=O)N1C[C@@H]2C[C@H](C1)c1cccc(=O)n1C2 | . | . | . | . | 2% | .
C[C@H]1CC[C@]2(NC1)O[C@@H]1C[C@@H]3[C@@H]4CC=C5C[C@H](O)CC[C@@]5(C)[C@H]4CC[C@@]3(C)[C@H]1[C@@H]2C | . | . | . | . | 4% | .
CN(N=O)c1cc(O)ccc1O | ? | 1% | 16µM* | 16µM* | -3% | 12%
C=CCc1cc(OC)c2c(c1OC)OCO2 | -2% | 1% | 4µM* | -20% | . | 10%
COC(=O)C(O)(c1ccc(NC(=S)NC(=O)c2ccccc2)cc1)C(F)(F)F (stereo not drawn) | . | . | . | . | . | 16µM*
COc1ccc2c3c1O[C@@H]1C(=O)CC[C@@]4(O)[C@@H](C2)N(CC2CC2)CC[C@]314 | -2% | 0% | -5% | 4% | -3% | 4%
COP(=S)(OC)SCn1nnc2ccccc2c1=O | 1% | -4% | 13µM* | -13% | . | -7%
N#C/C(=C\c1ccc(O)c(O)c1)C(=O)NCCCNC(=O)/C(C#N)=C/c1ccc(O)c(O)c1 | 1% | 1% | 3.2µM* | -14% | -2% | -16%
Cc1c([C@@H](C)[C@H]2NC[C@H](C)C[C@@H]2O)ccc2c1C[C@@H]1[C@H]2CC=C2C[C@@H](O)CC[C@@]21C | 2%[11.5 µM] | -2%[11.5 µM] | 31%[11.4 µM] | . | -2%[9.17 µM] | -4%[11.4 µM]
N#CC(C#N)=Cc1ccc([N+](=O)[O-])c(O)c1 | 6% | -1% | -25% | -8% | 7% | -17%[0.0915 µM]
CN1C[C@H](C(=O)N[C@@]2(C)O[C@@]3(O)[C@H]4CCCN4C(=O)[C@@H](Cc4ccccc4)N3C2=O)C=C2c3cccc4[nH]cc(c34)C[C@@H]21 | -16%[11.5 µM] | -26%[11.5 µM] | -16%[11.4 µM] | . | -1%[9.17 µM] | -7%[11.4 µM]
CCN1C[C@@]2(C)CC[C@H](O)[C@@]34[C@@H]5C[C@H]6[C@H](O)[C@@H]5[C@](O)(C[C@@H]6OC)[C@H](C[C@@H]23)[C@H]14 | . | . | . | . | 1% | .
COc1ccc2c(c[n+](C)c3c4cc5c(cc4ccc23)OCO5)c1OC | 4% | -1% | ? | ? | 8% | 13µM*
C[C@H]1CC[C@@H]2[C@@H](C)C(=O)O[C@H]3O[C@@]4(C)CC[C@@H]1[C@]32OO4 | . | . | . | . | -3% | .
COc1cc2c(cc1OC)[C@]13CCN4CC5=CCO[C@@H]6CC(=O)N2[C@@H]1[C@H]6[C@@H]5C[C@H]43 | . | . | . | . | -1% | .
COC(=O)c1ccccc1-n1c(C)nc2ccccc2c1=O | 0% | 0% | 7% | -3% | 2% | .
Nc1ccc([As](=O)(O)O)cc1 | 2% | -2% | -4% | . | . | .
CCCCN1C(=O)NC(=O)C2(Cc3c(nc4c(C)cccn4c3=O)N3CCc4ccccc4C32)C1=O (stereo not drawn) | -1% | -1% | 6% | -3% | -6% | 1%[2.29 µM]
COc1ccc2c(c1OC)CN1CCc3cc4c(cc3[C@H]1C2)OCO4 | 0%[25.7 µM] | -1%[25.7 µM] | 6%[25.6 µM] | 2%[17.1 µM] | 12%[20.5 µM] | 10%[25.6 µM]
CCCCCC[C@H]1C(=O)O[C@@H](C)[C@H](NC(=O)c2cccc(NC=O)c2O)C(=O)O[C@@H](C)[C@@H]1OC(=O)CC(C)C | . | . | . | . | 3% | .
CCCCC/C=C\C/C=C\C/C=C\C/C=C\CCCC(=O)NCC(=O)O | -3% | -10% | 2.5µM* | 26% | -6% | 10µM*!
C=C[C@@H]1CN2CC[C@H]1C[C@H]2[C@@H](O)c1ccnc2ccccc12 | . | . | . | . | 3% | .
CN1C[C@H](C(=O)N[C@]2(C)O[C@@]3(O)[C@H]4CCCN4C(=O)[C@H](Cc4ccccc4)N3C2=O)C[C@H]2c3cccc4[nH]cc(c34)C[C@@H]21 | 0% | -2% | 13µM* | . | 2% | 1%
SMILES | Casp1 inh | Caspase-7 inhib | 15-hLO inh | USP2a inhib | Ub-GFP proteasome | 15-hLO-2 inh
CCCN1CCc2cccc3c2[C@@H]1Cc1ccc(O)c(O)c1-3 | -2% | -2% | ? | 3% | -1% | ?
N#CC1=C(N)Oc2n[nH]c(-c3cccs3)c2C1c1ccsc1 (stereo not drawn) | -4% | 0% | 4µM* | 13% | 5% | -13%
CCCCC/C=C\C/C=C\C/C=C\C/C=C\CCCC(=O)Nc1ccc(O)cc1 | -5% | -6% | 0.25µM* | . | -5% | -8%
CN1CC[C@@H]2CN3CCc4cccc(c43)[C@H]2C1 | 2% | 0% | 13µM* | . | 2% | 9%
CN[C@H]1[C@H](C)O[C@@H](O[C@@H]2C/C=C(/C)C/C(C)=C\C=C/CC[C@@H](C)CNC(=O)/C=C\C=C/[C@H]2C)C[C@@H]1O | . | . | . | . | -5%[9.17 µM] | .
O=C1C=CC(=O)C(Cl)=C1 | . | . | . | . | . | 11µM*
CCN1C[C@@]2(COC(=O)c3ccccc3N3C(=O)C[C@H](C)C3=O)CC[C@H](OC)[C@@]34[C@@H]5CC6[C@@H](OC)C[C@@](O)([C@H]5[C@H]6OC)C(O)([C@@H]13)[C@@H](OC)[C@H]24 | . | . | . | . | -3% | .
[Cd+2].[Cl-].[Cl-] | 2% | . | 13µM* | . | . | .
O=C1C(Cl)=C(N2CCCCCC2)C(=O)N1c1ccccc1 | -7% | -11% | 5µM* | -20% | 9% | -15%
CN1C[C@H](C(=O)N[C@]2(C)O[C@@]3(O)[C@@H]4CCCN4C(=O)[C@H](Cc4ccccc4)N3C2=O)C=C2c3cccc4[nH]cc(c34)C[C@H]21 | . | ? | 2.5µM* | . | . | -12%
c1ccc(Nc2ccc(Nc3ccccc3)cc2)cc1 | -2% | -6% | 4µM* | . | . | 13µM*
C[C@@H]1O[C@H](O[C@H]2C[C@@H](O)[C@]3(CO)[C@H]4[C@H](O)C[C@]5(C)[C@@H](C6=CC(=O)OC6)CC[C@@]5(O)[C@H]4CC[C@]3(O)C2)[C@@H](O)[C@H](O)[C@H]1O | . | . | . | . | 1% | .
CCCCC/C=C\C/C=C\C/C=C\C/C=C\CCCC(=O)NCCO | . | . | . | . | . | -4%[0.0915 µM]
COc1ccc2c(c1O)-c1cccc3c1[C@H](C2)N(C)CC3 | 0% | 2% | -5% | -2% | -8% | 14%
CC[C@@H]1CN2CC[C@@H]1C[C@H]2[C@@H](O)c1ccnc2ccc(OC)cc12 | . | . | . | . | 6% | .

Screens from PubChem.
